# Assay outcomes: PubChem BioAssay, The Scripps Research Institute Molecular Screening Center
# ssDAF12 agonist = activators of S. stercoralis DAF-12 nuclear receptor | actives 1% (n = 370,000) | HEK293 ssDAF-12/GRIP1 lit1-tk-luc reporter, luminescence; % of 3 µM dafachronic acid response | activation, % at 6.8 µM;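 active means activation above the mean over all tested compounds plus 3 SD, cut at about 0.9% in these data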;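 further: 0% = DMSO-only wells and 100% = 3 µM delta7-dafachronic acid wells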
# hcDAF12 agonist = activators of H. contortus DAF-12 nuclear receptor; activation, % at 6.8 µM; actives 1.4% (n = 370,000); AID 652067; HEK293 hcDAF-12 lit1-tk-luc reporter, luminescence; 0% DMSO, 100% Δ7-dafachronic acid;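 active means activation above the mean of all tested compounds plus 3 SD, cut at about 5.5% in these data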;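 further: 100% = response to 3 µM Δ7-dafachronic acid high control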
# DAX1 inh-1 = inhibitors of human orphan nuclear receptor DAX1 (NR0B1); actives 0.99% (n = 340,000); HEK293 Gal4-DAX1 luciferase reporter, luminescence; inhibition, % at 6.75 µM; P51843;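 active means inhibition above the mean over all tested compounds plus 3 SD, cut at about 4.2% in these data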;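 further: 0% = DAX1-transfected cells with DMSO and 100% = empty-vector control cells with DMSO; inhibition shows as a rise in luminescence from relieved DAX1 repression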
# DAX1 inh-2 = DAX1 (NR0B1) inhibition, primary screen | HEK293T StAR-luciferase reporter, SF-1/DAX-1 repression relief | actives 1.1% (n = 370,000) | AID 652010 | inhibition, % at 6.8 µM;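 active means inhibition above the mean over all tested compounds plus 3 SD, cut at about 3.6% in these data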;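 further: 0% = DAX-1 cells with DMSO and 100% = cells lacking DAX-1 with DMSO; higher inhibition means more luminescence from relief of DAX-1 repression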
# hgDAF12 agonist = activates the H. glycines DAF-12 receptor ligand-binding domain; HEK293 GAL4-hgDAF12 UAS-luciferase reporter, agonist luminescence; normalized to butyrate control; activation, % at 6.8 µM; actives 1.8% (n = 370,000);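 active means activation above a cutoff set at the mean of all screened compounds plus 3 SD, cut at about 10% in these data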;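 further: 0% = DMSO wells and 100% = sodium butyrate wells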
# AHR act = human AHR activation | P35869 | AID 2796 | actives 2.5% (n = 320,000) | activation, % at 5 µM | AHR-responsive luciferase reporter cells, luminescence; in the data active means activation above about 47%;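 further: 0% = vehicle wells and 100% = reference agonist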
# Target sequence (P35869 whole entry, looked up): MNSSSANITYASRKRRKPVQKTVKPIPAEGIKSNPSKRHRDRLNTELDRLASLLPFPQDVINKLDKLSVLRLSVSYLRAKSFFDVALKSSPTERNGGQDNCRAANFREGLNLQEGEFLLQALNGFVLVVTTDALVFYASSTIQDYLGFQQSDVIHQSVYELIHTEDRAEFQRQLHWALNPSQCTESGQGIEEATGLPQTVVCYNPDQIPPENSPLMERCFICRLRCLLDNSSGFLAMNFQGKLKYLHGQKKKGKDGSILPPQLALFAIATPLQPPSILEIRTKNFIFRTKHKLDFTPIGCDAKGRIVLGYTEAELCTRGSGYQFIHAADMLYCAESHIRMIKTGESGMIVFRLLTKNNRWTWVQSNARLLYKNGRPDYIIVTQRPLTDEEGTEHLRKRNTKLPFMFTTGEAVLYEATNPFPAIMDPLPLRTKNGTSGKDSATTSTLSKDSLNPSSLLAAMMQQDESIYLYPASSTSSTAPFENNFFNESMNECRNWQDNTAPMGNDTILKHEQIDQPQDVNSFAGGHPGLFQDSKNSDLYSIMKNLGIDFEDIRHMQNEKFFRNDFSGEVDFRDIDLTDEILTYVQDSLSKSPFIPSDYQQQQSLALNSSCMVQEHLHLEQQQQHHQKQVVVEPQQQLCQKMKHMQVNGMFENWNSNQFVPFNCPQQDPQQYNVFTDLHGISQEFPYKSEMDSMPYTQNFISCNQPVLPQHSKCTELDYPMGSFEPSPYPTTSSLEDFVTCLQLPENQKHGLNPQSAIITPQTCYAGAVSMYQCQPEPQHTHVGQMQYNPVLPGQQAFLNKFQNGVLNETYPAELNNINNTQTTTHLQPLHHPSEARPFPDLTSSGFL
# * marks the source's active call; other numbers are inactive results; . = no result shown. Only some compounds are listed: those with a hit (about 5.7% of all), similar ones and a draw of the others.
SMILES,ssDAF12 agonist,hcDAF12 agonist,DAX1 inh-1,DAX1 inh-2,hgDAF12 agonist,AHR act
COc1ccc(C(=O)Nc2ccc3c(c2)nc2n3CCSC2)cc1,0.0,1.0,-0.1,1.9,8.6,-13.5
CCc1ccc(OCC(=O)NNC(=O)c2ccc(-n3cncn3)c([N+](=O)[O-])c2)cc1,-0.4,-0.8,-0.8,1.5,0.9,.
COc1cc([N+](=O)[O-])cc(/C=N/NC(=O)Cn2nccc2C)c1O,-1.1,-0.8,6.0*,-0.6,-2.3,-0.1
CCOC(=O)c1oc2cc(O)c(CC)cc2c(=O)c1-c1cscn1,-0.5,0.2,-0.2,-0.1,3.3,46.8
O=C(Nc1nccs1)c1ccc2c(c1)OCO2,-0.4,3.6,2.1,1.1,11.3*,20.4
CCSc1nnc2nc3[nH]c4c(C)cccc4c3nn12,1.5*,3.5,.,1.6,5.9,54.4*
COc1cc2c(cc1OC)CN(CC(=O)Nc1ccccc1C#N)CC2,-0.8,1.2,-1.0,-0.5,-2.6,50.1*
Cc1onc(-c2ccccc2Cl)c1C(=O)Nc1ccc(-c2cn3cccnc3n2)cc1,.,.,-2.7,.,.,2.9
O=C(CSC1=NNC(c2ccccn2)S1)Nc1ccc(C(F)(F)F)cc1 (centres undefined),-0.1,3.0,-0.3,-0.3,4.8,53.3*
CC(C)(C)n1ncc2c(=O)n(CC(=O)NCc3ccccc3Cl)cnc21,0.0,6.1*,-0.3,2.3,9.5,2.2
CSc1nc2ccc(NC(=O)c3ccc(Cl)s3)cc2s1,-1.2,-0.3,1.4,4.1*,1.7,9.7
Cc1ccc(OCc2cc(C(=O)N3CCN(C4CCCC4)CC3)no2)cc1C,-0.5,-0.5,2.1,0.4,3.7,4.9
COC(=O)c1ccc(Cn2nnc3c(=O)[nH]c(C4CCCN(S(=O)(=O)c5ccc(C)cc5)C4)nc32)cc1 (centres undefined),-0.9,5.6*,-0.2,-0.1,-1.2,-0.6
COc1ccc(C)cc1Nc1nc(N)c2cc(OC)c(OC)cc2n1,.,.,-1.0,.,.,62.0*
COc1ccc(-c2sc3ccccc3c2C#Cc2cncn2C)cc1,-1.1,-1.2,-0.1,-0.1,-2.1,40.3
CC12CC3(C)CC(C)(C1)CC(C(N)=O)(C2)C3,-1.7,-1.8,5.8*,-0.4,3.1,3.5
COC(=O)C1CCN(C(=O)CSc2nnc(-c3ccncc3)o2)CC1,-1.1,-0.4,-0.2,-0.1,-1.6,0.1
CC(=O)Nc1cc(C)c2nc(NC(C)=O)sc2c1,-1.3,0.1,8.3*,1.2,0.6,6.6
CC(C)(C)c1csc(NC(=O)Nc2ccccc2)n1,-0.8,2.6,1.3,2.4,12.4*,25.2
O=C(c1ccc(OC2CCN(CCCc3ccccc3)CC2)cc1)N1CCCC1,-0.3,-0.3,0.5,2.6,-2.0,2.4
CC(C)(C)C(=O)Nc1ccccc1C(=O)OCC(=O)c1ccc2c(c1)OCCO2,-1.8,-0.3,0.2,-0.5,0.5,5.2
CCCCc1c(C)c2ccc(OCC(C)=O)cc2oc1=O,0.5,4.3,3.5,1.8,11.4*,16.8
CCOc1cc(/C=C2\CCCC(C(=O)C(F)(F)F)=C2O)ccc1O,-0.9,-0.7,1.1,3.7*,6.7,4.9
Cc1cc(NC(=O)CSc2nc(C(C)C)nc3sc4c(c23)CCCC4)no1,1.3*,-0.2,0.3,0.6,1.8,-0.5
CCOC(=O)c1ccc(NC(=S)N(CCN2CCCCCC2)Cc2cccs2)cc1,-1.2,-0.5,-0.1,-0.2,-0.9,-2.0
SMILES,ssDAF12 agonist,hcDAF12 agonist,DAX1 inh-1,DAX1 inh-2,hgDAF12 agonist,AHR act
Cc1cc(C(=O)CSc2nc3ccccc3[nH]2)c(C)n1CC1CCCO1 (centres undefined),-3.6,-5.2,-5.5,-4.9,-15.2,-14.6
CS(=O)(=O)Nc1ccc(-c2cn3cccnc3n2)cc1,-0.7,1.6,-0.6,0.3,3.4,6.8
COC(=O)N/N=C/c1cn(Cc2ccccc2F)c2ccccc12,-2.2,-1.3,-2.0,-0.7,-2.1,57.6*
Cc1ccc(O)c(NC(=O)c2cc(-c3cccs3)on2)c1,-0.4,2.3,0.5,1.2,10.8*,-2.4
O=S(=O)(c1ccccc1)N(CC(O)Cn1c2ccccc2c2ccccc21)c1ccccc1 (centres undefined),-1.9,0.2,-0.3,-0.2,-4.1,64.0*
CCc1ccccc1NC(=O)CCCN1C(=O)C2CC=CCC2C1=O (centres undefined),-0.8,-1.8,0.5,1.1,4.6,1.3
CC(=O)c1nc2ccccc2n1CCc1ccccc1,1.2*,-0.3,1.5,0.0,1.2,55.3*
COc1ccc(NC(=O)c2cc(C(C)C)on2)cc1OC,-1.1,-0.3,5.0*,0.1,3.0,2.3
Cc1cccc(C)c1NC(=O)C1(C)CSCC(=O)N1CCCn1ccnc1 (centres undefined),2.1*,-1.7,.,0.7,-0.8,.
COc1cc2c(cc1NC(=O)COC(=O)[C@@H](NC(=O)c1ccccc1F)C(C)C)oc1ccccc12,-1.3,-1.0,-0.7,0.1,1.1,58.9*
COc1ccc(-c2nc3nc(C)cc(=O)n3[nH]2)cc1,-1.1,0.1,0.3,0.2,2.6,-0.6
O=C1C2CSCN2C(=O)CN1CCCN1CCN(C(c2ccccc2)c2ccccc2)CC1 (centres undefined),1.2*,-0.4,-0.5,-0.2,-0.6,-4.2
O=C(N/N=C/c1ccc(Cl)cc1Cl)c1ccc2nc[nH]c2c1,-0.8,-1.4,0.2,-1.3,-0.2,9.0
O=C(Nc1ccccc1)Nc1ccccc1,-0.8,1.1,2.6,2.6,12.5*,.
Cc1ccc(S(=O)(=O)NCc2csc(C)n2)cc1,-0.5,-0.3,1.2,0.0,1.6,.
O=C1c2ccccc2C(c2nnnn2-c2ccc3c(c2)OCCO3)N1CCc1c[nH]c2ccccc12 (centres undefined),-0.2,2.4,.,0.2,-1.6,.
CCOC(=O)NN=C1CCC(c2ccccc2)CC1 (centres undefined),-0.9,-0.6,-0.1,1.5,4.4,.
NC(=O)C1=C[C@@H](c2coc3ccccc3c2=O)C[C@@H](OCCCCO)O1,-1.4,-0.8,2.4,-0.1,0.8,2.0
Cc1cccc(NC(=O)[C@@H]2CCCN2C2=NS(=O)(=O)c3ccccc32)c1C,-0.6,0.1,4.4*,-0.8,3.6,0.9
CCCc1nc2c3ccccc3ccn2c1Cc1ccc(OC)cc1C,1.0*,2.6,.,0.5,1.3,.
COc1ccc(OC)c(NC(=O)C(=S)NC2CCCCC2)c1,0.2,0.4,-0.5,-0.4,4.3,70.3*
